# Out of some 340,000 compounds screened, about 6,200 (1.8%) were called active. Inconclusive results (about 10%) are left out. The call rests on the fitted dose curve; in most records, active means well fitted activation curve with a large enough effect; inconclusive means small, poorly fitted or top-dose-only effect; inactive means no such curve, though single readings can be large or run the other way. The sample as a whole holds a higher share of actives than the screen did.
# Assay: A quantitative high throughput screen for small molecules that induce DNA re-replication in SW480 colon adenocarcinoma cells. Further: nearly all actives have a fitted effect of over 55% in size. On re-replication activation: % of control where 0% means no effect.
# Conditions: Hoechst DNA content imaging, 48 h; series mostly up to 46.1 µM; re-replication activation: at the top concentration
# Outline: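 Image-based read-out: total Hoechst fluorescence of nuclei (405 nm excitation, 500-530 nm emission), with hits raising the fraction of high-intensity nuclei. SW480 colon cells incubated 48 hr with compounds at 37 C.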
# Potency means the concentration at half of the fitted maximal effect.
SMILES,re-replication activation,Potency
NC(=O)C1(Nc2ccc(-c3ccccc3)cc2)CCCC1,3.19% (inactive),
C[C@@H]1ON(C)[C@H]2C[C@H]3c4cc(N5CCN(C)CC5)ccc4CCN3C(=O)[C@@H]12,-3.9% (inactive),
CCCCN1CC(COCc2ccccc2)OCCS1(=O)=O (stereo not given),1.34% (inactive),
CCc1nnc(NC(=O)CCCSc2nc3ccccc3[nH]2)s1,-4.91% (inactive),
CN(C(=O)COC(=O)Cn1cnc2c1c(=O)n(C)c(=O)n2C)C1(C#N)CCCCC1,5.85% (inactive),
Cc1cccc(NC(=O)c2ccc(S(=O)(=O)N(C)c3ccccc3)cc2)n1,2.72% (inactive),
COc1ccc(OC)c(NC(=O)c2sc3nc(C)cc(C)c3c2N)c1,,9.2 µM (active)
COc1ccc2oc(=O)cc(-c3cc4ccccc4o3)c2c1,28.5% (inactive),
Cc1cc(=O)oc2cc(OCCC[n+]3ccccc3)ccc12,-9.83% (inactive),
CC1CCCCC12NC(=O)N(CC(=O)OCc1c(F)cccc1Cl)C2=O (stereo not given),-2.6% (inactive),
O=C(Nc1ccc(NC(=O)c2ccco2)c(Cl)c1)c1cccc([N+](=O)[O-])c1,,0.651 µM (active)
CC1=Nn2c(nnc2-c2ccccc2)SC1,2.75% (inactive),
COc1ccc(/C=N/NC(=O)C2CC2)c(OC)c1OC,29.6% (inactive),
S=C(Nc1ccccc1)Nc1ccc2ccccc2c1,0.33% (inactive),
C[C@@H](NC(=O)OC(C)(C)C)c1nnc(S(=O)(=O)Cc2ccccc2)o1,,13 µM (active)
CCO[C@H]1OC(C(=O)NCc2ccccc2)=C[C@@H](c2coc3ccccc3c2=O)[C@@H]1CCCO,-2.42% (inactive),
O=C(C(=O)N1CCc2ccccc2C1)c1c[nH]c2ccccc12,,4.11 µM (active)
CCCN(C(=O)COC(=O)CNS(=O)(=O)c1ccc(NC(C)=O)cc1)C1CCS(=O)(=O)C1 (stereo not given),4.31% (inactive),
CN(CC(=O)NCCc1ccc(S(N)(=O)=O)cc1)CC(=O)Nc1ccc(Cl)cc1,-4.05% (inactive),
CCOc1ccc(-c2cc(C(=O)N/N=C/c3ccc(O)cc3)c3ccccc3n2)cc1,,18.4 µM (active)
Cc1cc(N2CCCC2)ccc1NC(=O)COc1ccc(Cl)cc1,-5.98% (inactive),
Oc1ccccc1/C=N/n1c(-c2cccs2)n[nH]c1=S,-3.38% (inactive),

SMILES,re-replication activation,Potency
COc1cccc(/C=N/NC(=O)CNC(=O)c2ccc(S(=O)(=O)N3CCOCC3)cc2)c1OC,-15% (inactive),
Cc1cc(C(=O)OCC(=O)N2C(C)CCCC2C)c2ccccc2n1 (stereo not given),17% (inactive),
COc1ccc(CN2C(CC(=O)Nc3cccnc3)c3ccc(C(F)(F)F)cc3S2(=O)=O)cc1 (stereo not given),-6.2% [at 9.22 µM] (inactive),
CC(C)(C)C1CCC(=NNC(=O)c2cc(-c3ccccc3)n[nH]2)CC1 (stereo not given),13.8% (inactive),
Cc1ccc(S(=O)(=O)N2CCC(C(=O)N3CCCCCCC3)CC2)cc1,-11.7% (inactive),
NC(=O)C1(N2CCCC2)CCN(Cc2ccccc2)CC1,-4.45% (inactive),
CC(=O)Nc1ccc(NC(=O)COc2ncnc3ccccc23)cc1,-0.239% (inactive),
O=C1c2ccccc2C(=O)N1Cc1cc(-c2ccccc2Cl)no1,-7.3% (inactive),
O=[N+]([O-])c1ccc(COc2ccccc2CN2CCOCC2)cc1,-7.64% [at 9.22 µM] (inactive),
CCOC(=O)N1CCN(S(=O)(=O)c2ccc(OC)cc2)CC1,13.6% (inactive),
Cc1c(C(=O)N2CCCc3ccccc32)sc2nc(-c3ccccc3)cn12,-5.48% (inactive),
COc1cccc(/C=N/Nc2ncc(C(F)(F)F)cc2Cl)c1O,,0.92 µM (active)
NS(=O)(=O)c1ccc(NC(=O)COC(=O)c2cc3ccccc3oc2=O)cc1,1.13% (inactive),
COC(=O)C1=C(C)NC(=O)CC1c1ccccc1OC (stereo not given),1.66% (inactive),
Cc1nnc(NC(=O)CSc2nccn2-c2cccc(C)c2C)s1,,8.2 µM (active)
CCCCNC1(C#N)CCN(Cc2ccccc2)CC1,-1.42% (inactive),
COc1ccc(C2CC(c3cccs3)=NN2C(=O)CCC(=O)O)cc1OC (stereo not given),8.15% (inactive),
Cc1cc(C)nc(Nc2n[nH]c(-c3ccccc3N)n2)n1,,29.1 µM (active)
O=C(NNC(=O)c1ccc2ccccc2c1)c1ccc(Cl)cc1,0.538% (inactive),
CC(=O)Nc1ccc(NC(=O)c2sc3nc4c(c(-c5ccc(C)cc5)c3c2N)CCC4)cc1,,20.6 µM (active)
O=C(Cc1ccc(Cl)cc1)c1ccccc1,-2.09% (inactive),
N#CCc1c[nH]c2ccc([N+](=O)[O-])cc12,-4.91% (inactive),

SMILES,re-replication activation,Potency
CCN(C(=O)CSc1cccc[n+]1[O-])c1ccccc1,-4.57% (inactive),
CC(Nc1ccc([N+](=O)[O-])cc1[N+](=O)[O-])c1ccccc1 (stereo not given),-1.62% (inactive),
COc1ccccc1-c1sc2ccccc2c1C#CC1(O)CCCCC1,4.55% (inactive),
COc1ccc(-c2c(-c3ccc(OC)cc3O)nc(C)nc2C(F)(F)F)cc1,-1.41% (inactive),
COc1ccc(-c2nnc(-c3ccc4ccccc4c3)o2)cc1,-7.64% (inactive),
CCO[C@@H]1OC(C(N)=O)=C[C@H](c2ccc(Br)cc2)[C@H]1CCCO,1.27% (inactive),
O=[N+]([O-])c1ccc(N2CCOCC2)cc1,-3.05% (inactive),
CC(C)c1nccn1S(=O)(=O)c1cc([N+](=O)[O-])ccc1Cl,-7.61% (inactive),
COc1cc(OC)cc(C(=O)NCC(=O)N2CCCCCCC2)c1,-20.2% (inactive),
CCOC(=O)c1c(C)[nH]c2c1-c1ccccc1C(=O)C2=O,,5.17 µM (active)
Cc1ccc(C(=O)NCC(=O)NC2CC2)cc1,6.41% (inactive),
CCOc1ccc(-n2c(SCC(=O)OC)nc3sc4c(c3c2=O)CCN(C)C4)cc1,-10.5% (inactive),
CN1OC(COC(=O)c2ccc(Cl)cc2)CC1c1ccccc1 (stereo not given),-2.4% (inactive),
c1ccc2c(c1)OC1OC2Oc2ccccc21,-5.45% (inactive),
Cc1cc(NC(=O)CN2C(=O)NC(CC(C)C)C2=O)no1 (stereo not given),-8.09% (inactive),
CC(C)Sc1nnc([C@H](Cc2ccccc2)NC(=O)OC(C)(C)C)o1,-1.87% (inactive),
Cc1ccc(SC(CC(=O)c2ccc(C(C)(C)C)cc2)C(=O)O)cc1 (stereo not given),,20.6 µM (active)
N#CCc1c(C#N)c(N)nc(N2CCCC2)c1C#N,,14.6 µM (active)
CC(C)c1nc2ccc(C(=O)O)cc2[nH]1,7.69% (inactive),
COc1ccc(S(=O)(=O)N(C)C[C@H]2Oc3c(NC(=O)Nc4ccc5c(c4)OCO5)cccc3C(=O)N([C@H](C)CO)C[C@@H]2C)cc1,7.42% (inactive),
Oc1ccccc1C=NC1CCCCC1N=Cc1ccccc1O (stereo not given),0.236% (inactive),
